Source: PubChem BioAssay
PPARg SRC1 recr: PPARgamma agonists recruiting SRC-1 coactivator, primary screen, biochemical | 0.41% of 200,000 active | PPARgamma-SRC-1 coactivator recruitment biochemical assay | activation, % at 8 µM | Peroxisome proliferator-activated receptor gamma (Homo sapiens), P37231; in the data active means activation above about 19%;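 further: 0% = DMSO and 100% = reference agonist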
SRC2 TRFRET art: TR-FRET signal artefacts, primary screen, artefact control for PPARgamma SRC-2 agonist project, biochemical. AID 1049, 2008. 0.4% of 200,000 active. TR-FRET ratio at 8 µM. TR-FRET artefact counter-screen; active compounds read high; in the data active means TR-FRET ratio above about 2000
PPARg SRC2 recr: agonists of PPARg-SRC-2 recruitment, primary screen, biochemical, HTS; 0.34% of 200,000 active; Peroxisome proliferator-activated receptor gamma (Homo sapiens), P37231; AID 1032, 2008; activation, % at 8 µM; PPARgamma LBD-SRC-2 recruitment;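 further: 0% = vehicle and 100% = reference agonist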
PPARg SRC-3 ag: PPARgamma agonists recruiting SRC-3 coactivator, primary screen, biochemical; biochemical PPARgamma/SRC-3 coactivator recruitment assay; activation, % at 8 µM; 0.26% of 200,000 active; AID 731, 2007; in the data active means activation above about 23%;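 further: 0% = DMSO and 100% = reference agonist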
SRC3 TRFRET art: TR-FRET detection interference compounds, artefact control for PPARgamma SRC-3 recruitment agonists, biochemical, TR-FRET ratio | TR-FRET artefact counter-screen, PPARgamma/SRC-3 format; active compounds read high | TR-FRET ratio at 8 µM | 0.39% of 99,000 active | AID 1048, 2008; in the data active means TR-FRET ratio above about 2000
SRC1 TRFRET art: TR-FRET detection interference compounds, primary screen, artefact control for PPARgamma SRC-1 recruitment agonists, biochemical, TR-FRET emission ratio. TR-FRET detection artefact counter-screen; active compounds read high. TR-FRET ratio at 8 µM. 0.34% of 99,000 active. AID 1051, 2008; in the data active means TR-FRET ratio above about 2300
PPARg SRC2 conf: agonists of PPARgamma SRC-2 coactivator recruitment, confirmation, biochemical, HTS; biochemical SRC-2 recruitment by PPARgamma; 52% of 790 active; shares compounds with PPARg SRC-3 ag; activation, % at 8 µM;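 further: 0% = vehicle alone and 100% = reference agonist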
PPARg SRC1 ag: PPARgamma agonists recruiting SRC-1 coactivator, confirmation, biochemical; shares compounds with PPARg SRC-3 ag; PPARgamma–SRC-1 coactivator recruitment biochemical assay; activation, % at 8 µM; 43% of 790 active; AID 1300, 2008; in the data active means activation above about 20%;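 further: 0% = vehicle wells and 100% = reference agonist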
PPARg SRC3 conf: PPARgamma-driven SRC-3 coactivator recruitment agonists, confirmation, biochemical; biochemical PPARgamma-SRC-3 coactivator recruitment, agonist mode; activation, % at 8 µM; AID 1301, 2008; 29% of 790 active; shares compounds with PPARg SRC-3 ag; in the data active means activation above about 24%;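 further: 0% = vehicle wells and 100% = reference agonist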
Starred values were filed as active, the others as inactive; · = no result shown. In the library only some 0.84% were active in any assay of this set; here they are far more common. Unless noted, no stated cut-off is given here; in the data, active means activation above about 22%; inactive means the rest.

SMILES	PPARg SRC1 recr	SRC2 TRFRET art	PPARg SRC2 recr	PPARg SRC-3 ag	SRC3 TRFRET art	SRC1 TRFRET art	PPARg SRC2 conf	PPARg SRC1 ag	PPARg SRC3 conf
O=C(Nc1ccccc1)c1sc(N2CCOCC2)nc1-c1ccccc1	5.7	1762	13.4	7.4	1655	2033	·	·	·
Cc1cc(C(=O)COC(=O)CNS(=O)(=O)c2ccc3ccccc3c2)c(C)n1-c1ccccc1	3.1	1766	6.0	2.4	1624	1884	·	·	·
CC1(C)CC(=O)c2cc3c(N)c(C(=O)NCc4ccccc4)sc3nc2C1	0.4	1548	-4.0	-8.2	·	·	·	·	·
Cc1cc(Br)c2nc3c(c(C(=O)O)c2c1)CCCCC3	53.0*	4070*	97.5*	50.2*	4157*	3214*	67.0*	43.3*	46.9*
Cc1ccnc(NC(=O)CCCOc2cc(=O)n(C)c3ccccc23)c1	-7.3	1577	-0.8	-4.4	·	·	·	·	·
O=C(C1=C(O)C(=O)N(CCCN2CCOCC2)C1c1ccccn1)c1cc2ccccc2o1 (centres undefined)	20.9*	1804	25.2*	35.4*	·	·	16.6	12.2	9.0
COC(=O)CSc1ncnc2c1sc1nc3c(cc12)COC(C)(C)C3	13.2	1748	23.8*	12.4	1809	2109	17.1	15.5	12.0
CCOC(=O)Cc1nnc(NC(=O)c2cccc(OCC)c2)s1	0.9	1642	-6.2	3.5	·	·	·	·	·
CCOc1cccc(C(=O)Nc2nnc(-c3ccco3)s2)c1	21.7*	1945	17.2	17.0	·	·	20.2	16.6	14.6
CC(C)Nc1nc(Oc2ccc(Cl)cc2)cc(C(F)(F)F)n1	10.6	1676	23.1*	5.9	·	·	0.3	2.9	0.2
COc1ccccc1OCC(=O)Nc1nnc(-c2ccco2)s1	28.5*	2199*	30.6*	34.9*	·	·	23.8*	21.4*	15.4
O=c1c2c(-c3cccs3)csc2ncn1-c1ccc(Br)cc1	3.5	1896	17.1	3.5	·	·	·	·	·
COC(=O)Oc1ccc(/C=N/NC(=O)CN(c2ccccc2Cl)S(C)(=O)=O)cc1OC	1.1	1654	3.8	4.5	·	·	·	·	·
O=C(c1cc2c(s1)-c1ccccc1OC2)N1CCN(c2ccccn2)CC1	30.4*	2008*	22.2*	30.3*	·	·	33.7*	29.5*	20.3
COC(CN1C(=O)C(=O)/C(=C(/O)c2ccccc2)C1c1ccccn1)OC (centres undefined)	-16.0	1234	6.3	-0.8	1577	1600	·	·	·
CC1=C(C(=O)N2CCOCC2)C(c2ccc(OC(F)F)cc2)NC(=S)N1c1ccccc1 (centres undefined)	8.1	1607	13.7	9.9	1755	2041	·	·	·
Cc1ccnc(NC(=O)CSc2cc(=O)n(C)c3ccccc23)c1	74.5*	3578*	75.0*	95.9*	·	·	41.6*	23.3*	27.5*
Cc1c(Cl)c(-c2n[nH]c(=S)n2-c2ccccc2)nn1C	19.9	2128*	23.7*	16.8	2138*	2260	25.0*	17.6	18.4
O=C1CCC(=O)N1c1ccc(-c2nc3ccccc3s2)cc1	27.7*	1699	24.7*	14.3	1640	2057	5.4	6.3	5.3
COc1ccccc1-c1c(C(F)(F)F)oc2cc(OCC(=O)Nc3cc(C)ccc3C)ccc2c1=O	3.0	1547	8.2	2.3	1814	1934	·	·	·
O=c1oc2cc(O)ccc2c2ccccc12	27.6*	2392*	47.1*	59.8*	·	·	29.6*	17.1	22.4
CCN(CC)S(=O)(=O)c1cc(NC(=O)C(C)N2CCN(Cc3ccc4c(c3)OCO4)CC2)ccc1C (centres undefined)	-2.3	1383	1.0	2.9	1687	1618	·	·	·
Clc1ccc(-c2ccc(C=Nc3ccc(N4CCOCC4)cc3)o2)cc1	5.5	1771	7.4	6.3	1639	1899	·	·	·
COc1ccc(OCC(=O)N/N=C(\C)CC(=O)Nc2cccc([N+](=O)[O-])c2)cc1	2.0	1603	6.1	5.7	1706	1753	·	·	·
COCCN1C(=O)C(O)=C(C(=O)c2cccs2)C1c1ccccc1 (centres undefined)	18.8*	1641	3.3	14.2	·	·	20.1	11.9	11.1
SMILES	PPARg SRC1 recr	SRC2 TRFRET art	PPARg SRC2 recr	PPARg SRC-3 ag	SRC3 TRFRET art	SRC1 TRFRET art	PPARg SRC2 conf	PPARg SRC1 ag	PPARg SRC3 conf
COc1ccc(N=Cc2sc(O)c3ccccc23)cc1	22.3*	1635	28.1*	26.3*	·	·	7.8	9.0	6.5
O=C(Nc1ccc(Br)cc1)C(c1ccccc1)c1ccccc1	3.2	1540	-1.7	-2.5	1612	1894	·	·	·
CCOc1ccc(/C=N/OCC(=O)NCc2ccco2)cc1	2.7	1536	3.5	1.1	1644	1928	·	·	·
CCn1c(=O)cc(SCC(=O)NCCCN2CCN(c3ccccc3F)CC2)c2ccccc21	64.6*	3692*	78.5*	96.2*	·	·	41.9*	27.3*	28.5*
COc1cc(C2C(C#N)=C(C)NC(C)=C2C#N)cc(OC)c1OC	-1.3	1497	0.3	0.2	1571	1480	·	·	·
CCOc1ccc(-n2c(SCC(=O)c3c(N)n(C)c(=O)n(C)c3=O)nnc2-c2cccnc2)cc1	-0.8	1609	7.2	1.3	1749	1782	·	·	·
Cc1cc2cc(CNC(=O)c3cc4ccccc4o3)ccc2n1C	21.5*	2988*	18.1	31.5*	·	·	41.3*	31.8*	23.1
Cc1cccc(-c2nnc(SCC#N)n2-c2cccc(Cl)c2)c1	5.1	1440	-3.8	-11.1	·	·	·	·	·
COc1ccc2c(c1)c(=O)oc1cc(O)ccc12	-2.4	1582	5.1	2.8	1675	1714	·	·	·
COc1ccc(/C=N/c2c(-c3ccco3)nc3ccccn23)cc1OC	33.5*	1874	23.0*	29.1*	·	·	16.9	8.0	5.9
CCOCCCNC(=O)c1c[nH]c2c(CC)cccc2c1=O	-8.0	1428	-4.0	-3.7	1513	1583	·	·	·
CCOC(=O)c1c(NC(=O)CSc2nnc(-c3ccccc3)o2)sc(C(C)=O)c1C	12.0	1725	10.7	20.5	·	·	·	·	·
CCOC(=O)CC(=O)CSc1ncnc2c1oc1ccccc12	96.5*	3929*	87.2*	138.2*	·	·	55.1*	36.0*	37.0*
